From PubChem BioAssay AID1903 (Southern Research Specialized Biocontainment Screening …, 2009)
The campaign covered roughly 310,000 compounds. About 1,200 (0.39%) were called active. How the calls were made is not given here. A selection follows. Potency and affinity values are given separately.

molecular target: Large T antigen (Simian virus 40) (UniProt P03070); experiment: TAg ATPase/helicase activity blockers – biochemical (AID 1903); conditions: SV40 large T antigen ATPase/helicase inhibition assay; at 20 µM; active compounds read high
Sequence (P03070 whole entry, looked up): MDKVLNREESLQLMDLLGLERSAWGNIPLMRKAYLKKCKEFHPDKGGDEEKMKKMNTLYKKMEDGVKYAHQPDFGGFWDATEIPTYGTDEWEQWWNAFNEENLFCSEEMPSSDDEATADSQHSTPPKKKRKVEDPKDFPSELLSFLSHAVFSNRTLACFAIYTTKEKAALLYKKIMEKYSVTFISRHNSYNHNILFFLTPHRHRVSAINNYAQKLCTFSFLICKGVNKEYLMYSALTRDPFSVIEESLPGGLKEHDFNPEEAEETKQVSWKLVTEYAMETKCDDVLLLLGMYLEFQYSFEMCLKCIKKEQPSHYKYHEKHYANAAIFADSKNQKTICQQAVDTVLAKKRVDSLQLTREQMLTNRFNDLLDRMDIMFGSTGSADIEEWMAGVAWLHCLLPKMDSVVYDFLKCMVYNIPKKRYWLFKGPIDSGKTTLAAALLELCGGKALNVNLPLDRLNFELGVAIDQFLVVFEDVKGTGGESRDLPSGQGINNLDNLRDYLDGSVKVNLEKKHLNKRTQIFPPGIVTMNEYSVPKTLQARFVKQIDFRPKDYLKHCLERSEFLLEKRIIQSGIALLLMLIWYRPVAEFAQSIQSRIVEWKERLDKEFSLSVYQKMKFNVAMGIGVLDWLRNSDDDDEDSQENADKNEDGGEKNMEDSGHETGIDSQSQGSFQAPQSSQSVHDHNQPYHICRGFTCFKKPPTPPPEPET

inhibition, inactive:
O=C(COC(=O)Cc1ccccc1F)NNC(=O)c1ccc([N+](=O)[O-])cc1 22.7%, FC(F)Oc1ccc(-n2cc(-c3ccccc3)[n+]3c2CCCCC3)cc1 10.7%, COc1ccccc1NC(=S)N1CCN(c2cccc(C)c2C)CC1 -4.85%, COc1ccccc1NS(=O)(=O)c1ccc(O)cc1 7.04%, O=C(O)CN1C(=O)S/C(=C\c2cccnc2)C1=O 16.2%, O=C(CCc1nnc(-c2ccsc2)o1)NCc1ccccc1OC(F)(F)F 3.5%, CN(C)S(=O)(=O)c1ccc(NC(=O)c2ccccn2)cc1 -5.42%, O=C(NCc1ccco1)C1CC(=O)N(c2ccc(F)cc2)C1 (configuration not stated) 9.04%, O=C(NCc1ccco1)C1CC(=O)N(c2ccc(Cl)cc2)C1 (configuration not stated) -4.21%, [O-][n+]1ccccc1/C=C/c1ccccc1 7.12%, [O-][n+]1ccccc1SCc1ccccc1 10.4%, COc1ccc(NC(=O)C2CCN(S(=O)(=O)c3cccc4nonc34)CC2)c(OC)c1 10.9%, CC1CCN(CCCCOc2ccc([N+](=O)[O-])cc2)CC1 20.7%, O=C(CN1CCCN(Cc2ccc(F)cc2)S1(=O)=O)NC1CCCC1 1.85%, O=C(Nc1ccc(Cl)cc1)NC1CCCCC1 0.423%, Cc1ccc(NC(=O)NC2CCCCCCC2)cc1 3.82%, O=C(c1ccc2c(c1)OCO2)N1CCC2(CC1)Oc1ccc(Cl)cc1C(=O)C21CC(c2cccnc2)=NO1 (configuration not stated) 6.56%, O=C(CCn1c(=O)oc2ccccc21)Nc1cccc(Cl)c1 6.5%, O=C(CCn1c(=O)oc2cc(Cl)ccc21)Nc1ccc(N2CCOCC2)cc1 12.7%, CCCCN(C(=O)c1ccc(S(=O)(=O)N2CCCC2)cc1)C1CCS(=O)(=O)C1 (configuration not stated) 2.38%, O=C(COc1ccc(Br)cc1)NNC(=S)NCc1ccccc1 15%, COC(=O)/C(C#N)=C1/C=Cc2ccccc2N1 9.95%, O=S1c2ccccc2Nc2ccccc21 8.27%, OC[C@H]1OC(O)[C@@H](O)[C@@H](O)[C@@H]1O (some centres not stated) 12.2%, O=C(Cn1nc(C(=O)O)c2ccccc2c1=O)NC12CC3CC(CC(C3)C1)C2 3.68%, O=C(CSc1ccccc1C(=O)O)NC12CC3CC(CC(C3)C1)C2 7.17%, N#Cc1ccsc1NC(=O)CN1CCN(S(=O)(=O)c2ccc3ccccc3c2)CC1 -5.22%
